# Data taken from paper PMC4336329 (PLoS ONE, 2015).
# About 14,000 (4.5%) of roughly 310,000 compounds showed an effect of 50% or more. Effects have a minus sign here. The list comes from a sample in which strong results are over-represented; it also holds similar structures and randomly drawn compounds.
# Target: human ether-à-go-go-related gene (hERG) potassium channel (human, UniProt Q12809)
# Experiment: primary screen, population patch clamp on CHO cells stably expressing hERG; higher = less effect of the substance
# 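Note: peak tail current of the secondary pulse compared with the same well before compound.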
# Sequence of human ether-à-go-go-related gene (hERG) potassium channel (Q12809 whole entry, looked up): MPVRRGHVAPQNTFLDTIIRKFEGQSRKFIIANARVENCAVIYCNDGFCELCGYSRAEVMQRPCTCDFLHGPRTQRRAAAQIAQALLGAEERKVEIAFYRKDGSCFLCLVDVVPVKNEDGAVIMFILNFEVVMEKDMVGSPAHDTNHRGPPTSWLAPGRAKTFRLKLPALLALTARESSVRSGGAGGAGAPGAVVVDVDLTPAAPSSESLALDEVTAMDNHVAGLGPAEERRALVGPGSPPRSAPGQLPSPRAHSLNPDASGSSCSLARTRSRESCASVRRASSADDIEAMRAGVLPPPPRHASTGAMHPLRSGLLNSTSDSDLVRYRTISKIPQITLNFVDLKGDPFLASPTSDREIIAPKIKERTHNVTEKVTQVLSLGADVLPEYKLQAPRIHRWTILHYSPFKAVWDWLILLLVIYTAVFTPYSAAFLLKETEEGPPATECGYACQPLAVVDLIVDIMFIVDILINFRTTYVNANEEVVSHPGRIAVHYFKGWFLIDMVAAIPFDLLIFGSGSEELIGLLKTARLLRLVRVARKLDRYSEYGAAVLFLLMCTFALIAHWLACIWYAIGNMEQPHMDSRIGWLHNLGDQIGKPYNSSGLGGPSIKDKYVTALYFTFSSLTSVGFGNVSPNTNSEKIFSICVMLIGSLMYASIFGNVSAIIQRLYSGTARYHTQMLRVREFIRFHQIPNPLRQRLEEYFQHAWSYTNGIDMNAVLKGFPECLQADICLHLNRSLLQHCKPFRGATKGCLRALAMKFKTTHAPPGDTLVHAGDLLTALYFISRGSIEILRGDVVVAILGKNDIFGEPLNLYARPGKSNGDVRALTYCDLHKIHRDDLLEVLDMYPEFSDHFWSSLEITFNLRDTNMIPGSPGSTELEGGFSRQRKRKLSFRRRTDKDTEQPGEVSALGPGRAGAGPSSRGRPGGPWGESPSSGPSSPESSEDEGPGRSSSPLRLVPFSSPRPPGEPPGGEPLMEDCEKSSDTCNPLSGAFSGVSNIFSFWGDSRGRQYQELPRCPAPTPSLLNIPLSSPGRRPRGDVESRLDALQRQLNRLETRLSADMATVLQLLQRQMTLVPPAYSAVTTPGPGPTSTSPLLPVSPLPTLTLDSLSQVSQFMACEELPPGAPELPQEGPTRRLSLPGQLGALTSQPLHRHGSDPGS
row,Structure (SMILES),"hERG current change (%, negative = inhibition) at 10uM [%]"
1,COc1ccc(S(=O)(=O)Nc2ccccc2C(=O)N2CCOCC2)cc1C,-0.937
2,CCN(CC(=O)NCc1cccs1)C(=O)c1cccc(S(=O)(=O)NC)c1,-12.2
3,c1ccc(-c2nc(CSc3n[nH]c(-c4cccs4)n3)cs2)cc1,-15.1
4,O=C(Nc1cccc(N=Cc2cc(Br)cc(Br)c2O)c1)c1ccco1,3.77
5,O=C(Nc1ccc(F)cc1)N(CCCN1CCOCC1)Cc1cc2cc3c(cc2[nH]c1=O)OCCO3,-25.1
6,CCOC(=O)/C(C#N)=C\c1ccc(N2CCN(C)CC2)cc1,-38.2
7,NC(=O)N/N=C/c1ccc(-c2cccc(C(F)(F)F)c2)o1,-4.87
8,Cc1nnc(-c2cnn(-c3ccccc3)c2N)n1Cc1ccccc1,-1.94
9,CC(=O)Nc1ccc(S(=O)(=O)N2CCC(N3CCCC3)CC2)cc1,13.2
10,O=C(CN1C(=O)NC2(CCCCCC2)C1=O)NCCc1ccccc1,1.14
11,CCOc1ccc(OCCC(=O)OCC(=O)N2CCN(c3ccc(OC)cc3)CC2)cc1,6.92
12,Fc1ccccc1-c1csc(=Nc2cccnc2)n1CCCn1ccnc1,-60.1
13,CCC(=O)N1c2ccc(S(=O)(=O)NCCc3ccc(OC)c(OC)c3)cc2CC1C (stereo not drawn),10.3
14,c1ccc(-c2csc(-c3ccc(-c4csnn4)cc3)n2)cc1,17.6
15,CN(C)P1(N(C)C)=Nc2c(c(N)nn2C)C(c2ccccc2)=N1,-6.87
16,O=C(c1ccco1)N1CCN(C(=O)C2CC(=O)N(c3ccc(Cl)cc3)C2)CC1 (stereo not drawn),-75.4
17,Cc1ccc(OCc2cc(C(=O)NCC(C)(C)N3CCOCC3)no2)cc1C,-45.8
18,COc1ccc(O)c(CN2CCC(n3nccc3NC(=O)CCOc3ccccc3)CC2)c1,-60.4
19,O=C(CSc1nnc(-c2cccs2)o1)NCc1ccco1,-0.74

row,Structure (SMILES),"hERG current change (%, negative = inhibition) at 10uM [%]"
1,FC(F)(F)c1ccc(CNCCc2ccc3c(c2)OCO3)cc1.O=C(O)C(=O)O,-60.3
2,O=C(c1ccccc1[N+](=O)[O-])N1CCN(Cc2ccc3c(c2)OCO3)CC1,-13.4
3,c1ccc(CCCc2nc(-c3ccccn3)no2)cc1,-7.53
4,COc1cc2c(cc1OC)CN(CCC(C)c1ccc(Cl)cc1)CC2.O=C(O)/C=C\C(=O)O (stereo not drawn),-72.1
5,CCOc1ccc(NC(=O)CN(C)C(=O)C2CCCC2)cc1OCC,27.8
6,COc1ccc(NC(=O)COC(=O)CCNS(=O)(=O)c2ccccc2)cc1OC,23.2
7,CC(C(=O)NCc1ccccn1)c1ccc([N+](=O)[O-])cc1 (stereo not drawn),-49.5
8,O=C(NC1CCC(O)CC1)c1ccc(-c2ccc([N+](=O)[O-])cc2)o1 (stereo not drawn),-76.2
9,O=C(NC1CC1)c1cc(-c2ccccn2)nc2ccccc12,-29.5
10,CNC(=O)c1cn(-c2ccc(Cl)cc2)c(=O)c2ccccc12,-9.43
11,O=C(Cc1ccccc1)NCCSCc1ccc(Cl)cc1,-9.5
12,O=C(COc1ccc2ccccc2c1)Nc1ccccc1C(=O)O,26.6
13,O=C(COc1cccc(F)c1)NNC(=O)Cc1ccc(S(=O)(=O)N2CCOCC2)s1,-11.9
14,Cc1cc(C)nc(SCCn2c(N3CCCCC3)nc3c2c(=O)n(C)c(=O)n3C)n1,-4.05
15,O=C(NCCN1CCCC1=O)C1CCC(=O)N(CCc2ccc(Cl)cc2)C1 (stereo not drawn),-4.65
16,Cc1csc(Nc2ccc(Cl)cc2)[n+]1-c1ccc(Cl)cc1.[Br-],14.9
17,CCCCn1c(N)c(N(CC(C)C)C(=O)C2CC(=O)N(c3ccc(CC)cc3)C2)c(=O)[nH]c1=O (stereo not drawn),18.8
18,Cc1nnc2n1-c1ccc(Br)cc1C(c1ccccc1Cl)=NC2,-21.1
19,COc1cccc(CNC(=O)C2CCN(S(=O)(=O)c3ccc(-n4cnnn4)cc3)CC2)c1,-57.3

row,Structure (SMILES),"hERG current change (%, negative = inhibition) at 10uM [%]"
1,CCN(CCCNC(=O)CC(C(=O)N1CCc2ccccc21)n1ccnc1)c1cccc(C)c1 (stereo not drawn),-65
2,O=C(CCc1nnc2n(Cc3ccc(Cl)cc3)c(=O)c3ccccc3n12)NCCN1CCCC1,-75.8
3,c1ccc2c(Nc3nc4c(s3)CCCC4)cccc2c1,2.23
4,CC(C)c1ccc(S(=O)(=O)N2CCN(CC(=O)Nc3ccc4c(c3)OCO4)CC2)cc1,-13.9
5,O=C(Nc1cc(Cl)ccc1Oc1ccccc1)c1ccccc1F,-4.45
6,COc1ccc(C(=O)NCc2ccc(-c3nc4ccccc4s3)cc2)cc1,10.1
7,OCCC1CN(Cc2ccc(Oc3ncccn3)cc2)CCN1C1CCCC1 (stereo not drawn),8.16
8,CCC(=O)c1ccc(OCC(=O)Nc2cc(S(=O)(=O)N3CCCCC3)ccc2OC)cc1,-19.8
9,O=C(CN1CCSCC1)N/N=C/c1ccc(Cl)cc1,-12.5
10,NC(=O)C1(N2CCCCC2)CCN(C(=O)CSc2nc3ccccc3o2)CC1,-4.85
11,COc1ccc(C2C(C(C)=O)=C(O)C(=O)N2CCc2c[nH]c3ccccc23)cc1 (stereo not drawn),13.7
12,CC(=O)Nc1ccc(NC(=O)c2c(-c3ccccc3Cl)noc2C)cc1,5.89
13,COc1ccccc1N(CC(=O)NCCSCc1ccco1)S(=O)(=O)c1ccccc1,-26.6
14,c1ccc(NCc2cccnc2)cc1,12.1
15,CC(C)c1ccc(/C=C2\SC(N3CCCC3)=NC2=O)cc1,-37.1
16,Cc1cc(=O)[nH]c(SCC(=O)Nc2ccc3c(c2)CCC3)c1C#N,-6.4
17,CSCCCNC(=S)Nc1cccc(S(=O)(=O)NC2=NCCC2)c1,32.8
18,CCOC(=O)C1(CCCc2ccccc2)CCN(C(=O)c2ocnc2C)CC1,-56.1
19,O=C(CSc1nnc(Nc2ccccc2F)s1)Nc1cccc(S(=O)(=O)N2CCCCC2)c1,-6.58
